Screening results deposited in PubChem BioAssay by Broad Institute.
Not all results are given here.
aSyn UTR act: Activators working through SNCA 5'UTR binding (MLPCN). activity score, % (tested at 7.5 µM), hits read low. alpha-synuclein 5'UTR reporter, activators screen. 300,000 compounds, 7.1% hits. AID 1814; in the data active = activity score below about -60%
An asterisk follows results filed as active.

SMILES	aSyn UTR act
Cc1ccc(NC(=O)c2scc3c2CCCC3)cc1	-90*
Cc1cc(NC(=O)c2ccccc2Cl)no1	-68*
COc1ccc(C(=O)Cc2ccc(F)cc2)c(OC)c1	-117*
CCOC(=O)c1nn(-c2ccc(C)cc2)cc1O	-62*
COc1cc2ccccc2cc1C(=O)Nc1sc2c(c1C(N)=O)CCN(C(C)C)C2	102
COCC(=O)Nc1nc(-c2ccccc2)ns1	-78*
CCCn1nnnc1SCC(=O)c1ccc2c(c1)OCCO2	-83*
Cc1cccc(Oc2cc([N+](=O)[O-])cc3c2C(=O)Nc2ccccc2O3)c1	-68*
COCCn1c(SCc2nc3ccccc3s2)nc2ccccc21	-144*
N#C/C(=C/c1cccs1)c1ccccn1	-117*
N/C(=N\OC(=O)c1cccc(C(F)(F)F)c1)c1cnccn1	-81*
COc1ccc(/C=C/C(=O)Nc2cccc(C(C)=O)c2)cc1	-95*
COCCn1c(C)cc(C2=NNC(=Nc3ccccc3)SC2)c1C	-79*
Cc1ccc(NC(=O)c2ccc3ncsc3c2)cc1S(=O)(=O)N(C)C	-148*
COc1ccccc1-c1cc(C(=O)N2CCCC2)no1	-133*
CCOc1cccc2cc(-c3csc(NC(=O)CCC(=O)NCCN4CCCCC4C)n3)c(=O)oc12 (centres undefined)	-135*
CCOC(=O)CC(NC(=O)c1cc2cccc(OC)c2oc1=O)c1ccc(OC)cc1 (centres undefined)	-70*
N#CC1=C(N)OC2=C(CC/C2=C\c2ccccc2)C1c1ccccc1 (centres undefined)	-63*
CCS(=O)(=O)c1ccc2oc(Nc3cccc(OC)c3)nc2c1	-145*
O=C(NNc1nc(-c2ccc(Cl)cc2)cs1)c1ccco1	-73*
O=C(N/N=C\C=C\c1ccco1)c1cc(-c2ccc3ccccc3c2)n[nH]1	-146*
CCOC(=O)CSc1nc(-c2ccc3c(c2)OCO3)ccc1C#N	-113*
CCC1(c2ccccc2)NC(=S)N(c2ccc(C)cc2)N1 (centres undefined)	-85*
CC1CN(C(=O)c2cccc(COc3ccc(Br)cc3)c2)CC(C)O1 (centres undefined)	-104*
O=C(Nc1nnc(-c2ccncc2)s1)Nc1ccccc1F	-102*
SMILES	aSyn UTR act
CCN(CC)C(=O)c1cc2sc3ccccc3c2s1	-134*
COc1ccc(-c2ccc(NC(=O)c3ccc(Br)o3)cc2)nn1	-110*
O=C(Nc1ccon1)c1cc2c(s1)CCCC2	-113*
CCN(CC)c1ccc(/C=N/N2CCOCC2)cc1	-152*
CN(C)c1cccc(C(=O)Nc2ccc3nc4n(c(=O)c3c2)CCCCC4)c1	-81*
CCOc1ccccc1C(=O)Nc1ccc2nc3n(c(=O)c2c1)CCCCC3	-77*
c1ccc2c(c1)Cn1c-2nc2ccccc21	-124*
Cc1ccc(Nc2nc3c(c(=O)[nH]2)CCCC3)cc1	-143*
CCc1ccc(OCC(=O)O/N=C(\N)c2ccccn2)cc1	-91*
N#Cc1nc(-c2ccc(F)cc2)oc1NCCCn1ccnc1	-90*
c1ccc2c(-c3csc(-c4ccncc4)n3)c[nH]c2c1	-141*
COc1ccccc1N1CCN(/N=C\c2ccccc2)CC1	-103*
O=C(COc1ncnc2cc(Cl)ccc12)c1ccc2c(c1)OCCO2	-92*
c1ccc(C2=NNC(c3ccccn3)=NN2)nc1	-118*
COc1cc(-c2noc(C)c2/C=C/c2ccc(N)cc2)cc(OC)c1OC	104
Clc1ccc(SCc2nc3ccccc3[nH]2)cc1	-112*
Cc1csc(NC(=O)/C=C/c2ccco2)n1	-168*
COc1ccc(C(=O)/C=C/c2ccc(C)cc2)c(OC(=O)c2ccc([N+](=O)[O-])cc2)c1	-87*
COc1ccc(C(=O)COc2ccccc2N2C(=O)C3C4C=CC(C4)C3C2=O)cc1 (centres undefined)	-82*
Cc1nc(NC(=O)C2CC3CCCC(C2)C3=O)sc1C (centres undefined)	-80*
CCN(CC)CCSc1nnc2c3ccccc3n(CCc3ccccc3)c2n1	-106*
CCCS(=O)(=O)c1cnc(C2COc3ccccc3O2)nc1N (centres undefined)	68
O=c1c2ccccc2nnn1-c1ccc(Br)cc1	-169*
COC(=O)c1c(NC(=O)COc2ccc(Cl)cc2)sc2c1CC(C)(C)NC2(C)C	83
Cc1c(C(=O)N2CCc3ccccc3C2)oc2ccccc12	-98*
SMILES	aSyn UTR act
CCOC(=O)c1c(C)[nH]c(C(=O)Nc2ccc3c(c2)OCO3)c1C	-99*
O=C(/C=C/c1ccc(Br)o1)Nc1nccs1	-149*
O=c1c2ccccc2nnn1CSc1nnc(-c2ccco2)o1	-131*
O=C(c1cc2cc(F)ccc2[nH]1)N1CCc2ccccc21	-177*
N#C/C(C(=O)Oc1ccccc1)=C1\C=CC=CN1	-80*
Cc1ccc(Oc2ncc(CN3CCOCC3)s2)cc1	-78*
Cc1cccc(C(=O)Oc2ccc(/C=N/NC(=O)c3ccccc3O)cc2)c1	-135*
Clc1ccccc1Cn1nnc(-c2ccccc2)n1	-153*
Oc1ccc(N=Nc2ccc3c(c2)OCCO3)c2cccnc12	104
CCc1ccc(NC(=O)c2[nH]c(C)c(C(C)=O)c2C)cc1	-223*
Cc1ccccc1-n1ncc2c(SCC(=O)NCc3cccs3)ncnc21	-114*
Cc1cnc(NC(=O)C2COc3ccccc3O2)s1 (centres undefined)	71
